VACV Venus inh: vaccinia inhibition (Venus reporter). Vaccinia virus Venus reporter expression, fluorescence. Potency, µM (doses to about 36.5 µM), for inactives: top-dose activity change, negative = inhibition, hits mostly inhibitors. 330,000 compounds, 0.46% hits. AID 720580; calls by dose curve; tested in A549 cells; note: nearly all actives have a fitted effect of over 30% in size
MARV entry inh: blocks Marburg virus binding to or entry into cells; Marburg virus pseudotyped entry inhibition, cell reporter; 300,000 compounds, 1.8% hits; Potency, µM (doses to about 37.8 µM), without a hit: at the highest dose activity change, negative = inhibition, actives largely listed as inhibitors; AID 540276; calls by dose curve; tested in HEK293 cells
FMDV inh: foot and mouth disease virus antiviral activity; AID 1159524; Potency, µM (top dose mostly 57.9 µM), for the others: at the top dose activity change, negative = inhibition, hits mostly inhibitors; 410,000 compounds, 1.2% hits; FMDV antiviral cell-based qHTS; calls by dose curve; tested in HEK293T cells; note: read-out not given here; nearly all actives have a fitted effect of over 45% in size
LASV entry inh: blocks Lassa virus binding to or entry into cells. Potency, µM (top dose mostly 37.9 µM), inactives show at the highest dose activity change, negative = inhibition, actives largely listed as inhibitors. Lassa virus pseudotype entry inhibition, cell reporter. 300,000 compounds, 1.2% hits; calls by dose curve; tested in HEK293 cells; note: nearly all actives have a fitted effect of over 50% in size
VACV mCherry inh: vaccinia inhibition (mCherry reporter); 310,000 compounds, 0.63% hits; Vaccinia virus mCherry reporter infection, fluorescence; Potency, µM (titrated, usually from 36.5 µM), for the others: at the highest dose activity change, negative = inhibition, actives largely listed as inhibitors; calls by dose curve; tested in A549 cells; note: nearly all actives have a fitted effect of over 35% in size
Numbers without * were called inactive; i = inactive; ? = inconclusive; · = not tested or not shown; [ ] = remark or other dose. This is a sample that favours compounds with a hit; in the whole collection about 3.2% have one here. % is set by controls: 0 for no effect and ±100 for the full control effect; potency is the fitted concentration of half-maximal effect.

SMILES | VACV Venus inh | MARV entry inh | FMDV inh | LASV entry inh | VACV mCherry inh
O=c1c(O)c(-c2ccccc2)oc2cc(O)cc(O)c12 | -12% | · | 7% | · | -21%
O=C(c1cncs1)N(Cc1cc2cc3c(cc2nc1N1CCOCC1)CCC3)CC1CCCO1 (configuration not stated) | -2% | · | 11% | · | -7%
CN(Cc1ccccc1)c1nc2c(c(=O)n(C)c(=O)n2C)n1CCCc1ccccc1 | -17% | ? | ? | 13µM* | -15%
C[C@]12c3[nH]c4ccc(Cl)cc4c3CCN1C(=O)[C@@H](CC(=O)NCCCn1ccnc1)C[C@@H]2C(=O)N1CCCCC1 | -15% | · | -21% | · | i
CCN(CC)c1ccc(NC(=O)CNCc2ccccc2Cl)c(C)c1 | -22% | -1%[46.1 µM] | 10% | 10µM* | ?
Cc1ccc(N2CN=c3s/c(=C/c4cccnc4)c(=O)n3C2)cc1 | · | -20%[46.1 µM] | · | · | ·
CCOc1ccccc1NC(=O)CCN(c1ccc(C)cc1)S(=O)(=O)c1ccccc1 | -12% | 14µM* | 3% | ? | -10%
Cc1ccc(-c2ccc(/C=C3\SC(N4CCOCC4)=NC3=O)o2)cc1 | ? | ? | -14% | ? | ?
COc1ccccc1-c1cc(NC=O)c2ncc(-c3cccc(C(C)=O)c3)n2c1 | ? | · | -27% | · | 7.9µM*
CC(C)(C)NC[C@H](O)c1ccccc1Cl | · | 15% | · | · | ·
O=C(CN1CCC(C(O)(c2ccccc2)c2ccccc2)CC1)Nc1ccccc1 | -14% | 23µM* | · | ? | -13%
COc1cc2nc(Nc3cccc(F)c3)nc(N)c2cc1OC | ? | ? | -22% | ? | ?
Cc1ccc2nc(/C=C/c3ccc(N(C)C)cc3)ccc2c1 | 11% | · | · | · | -1%
O=C(Cc1ccsc1)Nc1ccccc1F | 1% | 10%[46.1 µM] | 31% | 4% | i
COc1ccc(OC)c(NC(=O)c2cc(-c3cc(C)ccc3O)n[nH]2)c1 | 11µM* | ? | 17% | ? | 10µM*
C=CCc1ccccc1OCc1nc2ccc(C)cc2[nH]1 | 14% | -9%[46.1 µM] | -15% | -23%[46.1 µM] | 5%
COc1ccc(CN2C[C@]3(CO)OC(CO)C[C@H]3[S+]2(=O)[O-])cc1 (some centres not stated) | · | · | · | 5%[46.1 µM] | ·
O=c1c2ccccc2nc(/C=C/c2ccccc2)n1-c1ccccc1F | -6% | · | -16% | -6%[46.1 µM] | -6%
COC(=O)/C=C1\N/C(=N\c2nc(C)cc(C)n2)N(c2ccc(C)c(C)c2)C1=O | ? | -16% | 25µM* | ? | ?
Cc1onc(-c2ccccc2Cl)c1C(=O)Oc1cc(N)n(S(=O)(=O)c2ccc(F)cc2)n1 | -26% | ? | 32µM* | -20% | ?
COc1cc(CNCc2ccccc2)cc(Cl)c1OC | -8% | ? | -22% | -18%[46.1 µM] | ?
CCN1CCN(C(c2nnnn2Cc2ccc3c(c2)OCO3)C(C)C)CC1 (configuration not stated) | · | -3% | -7% | 4% | ·
Cc1ccc2c(c1)c1ncnc(N3CCOCC3)c1n2C | -19% | ? | -18% | ? | ?
Cc1ccc2c(c1)/C(=N/OS(=O)(=O)c1ccccc1)CCS2 | · | 5% | -3% | 14% | ·
CC(C)(C)c1ccc(/C=C/C(=O)NC2=NCCS2)cc1 | -29% | -27% | -22% | 14µM* | ·
SMILES | VACV Venus inh | MARV entry inh | FMDV inh | LASV entry inh | VACV mCherry inh
CC(=O)c1c(C)[nH]c(C(=O)COc2ccc3ccc(=O)oc3c2)c1C | -24% | ? | 28µM* | 2%[46.1 µM] | -25%
COc1ccc(/C(O)=C2\C(=O)C(=O)N(Cc3ccco3)[C@@H]2c2cccs2)cc1 | · | -1% | · | · | ·
CCc1sc(C(=O)Nc2ncccc2O)cc1C | -25% | 6.3µM* | -54% | ? | -29%
CCn1c(CSCc2ccc(C)cc2)nnc1SCC(=O)N1CCN(c2ccccc2)CC1 | ? | ? | 22µM* | -16% | ?
O=C(Nc1cc(Cl)ccc1O)c1snnc1-c1ccccc1 | · | ? | 20µM* | ? | ·
Cc1ccccc1Cn1nc(C)c(NC(=O)c2sc3ccccc3c2Cl)c1C | ? | ? | 32µM* | -18% | -24%
O=c1cc(N2CCCCC2)c(-c2ccccc2)nn1Cc1ccc(Cl)cc1 | -22% | ? | ? | -16% | ·
O=C(NC1CCCCC1)C(c1ccc(C(F)(F)F)cc1)n1c(=O)c(-c2ccccc2)nc2ccccc21 (configuration not stated) | -6% | · | -9% | · | -27%
CC(=O)C1CCC2C3CCC4CC(O)CCC4(C)C3CC(O)C12C (configuration not stated) | -10% | · | -15% | · | -14%
CCOc1ccc(C(=O)NC(=S)NCc2cccnc2)cc1[N+](=O)[O-] | -8% | ? | ? | -18% | -12%
CCOC(=O)[C@]12Cc3cc(Cl)ccc3[C@H]1N(C)C(=O)c1cc(OC)ccc12 | ? | · | 16µM* | · | ?
COc1ccc(NC(=O)CC2C(=O)N(C)C(=S)N2Cc2ccc3c(c2)OCO3)cc1 (configuration not stated) | -12% | 11µM* | 15% | -21% | -19%
CCOC(=O)C1(CCc2ccccc2)CCN(Cc2csc(C(C)=O)c2)CC1 | ? | ? | 13µM* | -14% | -26%
CCC(Sc1nnc2c3ccccc3n(CC)c2n1)C(=O)Nc1ccc(NC(C)=O)cc1 (configuration not stated) | -6%[7.34 µM] | 3.5µM* | -15% | -18%[46.1 µM] | i[7.34 µM]
C=CCN(c1ccccc1)S(=O)(=O)c1cccc(C(=O)Nc2ccc(N3CCOCC3)cc2)c1 | ? | ? | 22µM* | ? | ?
CC(C)=CCCC(C)=CCON=C1C[C@@H](O)[C@@H](O)[C@@H]2[C@H]3C(=O)N(Cc4ccc5c(c4)OCO5)C(=O)[C@@H]3CC[C@H]12 | · | -17%[14.2 µM] | · | ? | ·
CC1CCN(CCOCCOc2ccccc2-c2ccccc2)CC1 | -14% | ? | -12% | ? | -10%
O=C(OC1CNC(C#Cc2cc3ncnc(Nc4ccc5c(ccn5Cc5cc(F)ccc5F)c4)c3s2)C1)N1CCOCC1 (configuration not stated) | · | · | · | 4µM* | ·
O=c1c2ccccc2nc(/C=C/c2ccc(O)cc2)n1CCc1ccccc1 | -18% | ? | 35µM* | 9.2µM* | ?
CN(C)c1nc(N(C)C)n(Cc2c(Cl)cccc2Cl)n1 | -6% | -2%[46.1 µM] | -27% | 13% | -6%
N#CC1=C(N)Oc2cc(Nc3ccccc3)ccc2C1c1ccncc1 (configuration not stated) | ? | 18µM* | ? | ? | ·
O=C(Nc1ccc2nc(SCC(=O)N3CCOCC3)sc2c1)c1ccc(Cl)cc1 | ? | ? | 20µM* | ? | ?
CCCn1c(/C=N/Nc2nc3ccccc3[nH]2)nc2ccccc21 | ? | ? | ? | 13µM* | 10µM*
O=C1C=CCC(/C=C/c2ccccc2)O1 (configuration not stated) | 0.89µM* | 8.2µM* | ? | ? | ?
O=C1CCC2(CCCC2)c2ccccc21 | -3% | · | -26% | · | -14%
CCN(CC(=O)NCc1ccc(Cl)cc1)C(=O)c1cc2ccccc2o1 | -15% | -8%[46.1 µM] | -11% | ? | -25%
O=C(O)c1cc(N/N=C/c2ccc(N3CCOCC3)cc2)ccc1Cl | · | · | 14µM* | · | ·

Assay outcomes: PubChem BioAssay, National Center for Advancing Translational Sciences (NCATS)
